Measurements reported in PubChem BioAssay (Tox21).
Values joined by “and” are separate entries in the source; they are usually repeats but may differ in a detail not shown here. Identical values can stand only once. Inconclusive results are not listed. Values without a mark were called inactive. Active and inactive are the calls of the source. Calls come from the whole dose curve; as a rule, active = well fitted activation curve with a large enough effect in the repeat runs; inconclusive = weak or mixed curves; inactive = flat fitted curve, though single readings scatter.

Experiment: A CellTox Green Cytotoxicity Assay to monitor cytotoxicity in HepG2 cells - 16 hour (AID 1224876); note: nearly all actives have a fitted effect of over 45% in size
Conditions: CellTox Green fluorescence; series mostly up to 76.8 µM; cytotoxicity increase: at the top concentration
Excerpt: National Center for Advancing Translational Sciences [NCATS]
NIH Chemical Genomics Center [NCGC]
U.S. Environmental Protection Agency [EPA]
National Institutes of Environmental Health Sciences [NIEHS]
National Toxicology Program [NTP]
Cell-based models are critical for drug discovery. Determining the natural cytotoxic effects resulting from test compounds is an essential research activity. A CellTox Green Cytotoxicity Assay to monitor cytotoxicity in real time of continues cell culture during 40 hours of the compound treatment was used to screen Tox21 10K library compounds in HepG2 cells. CellTox Green Cytotoxicity Assay is a nonlytic, homogeneous, biofluorescent method to measure cytotoxicity in cell culture after experimental manipulation. The assay system uses a proprietary asymmetric cyanine dye that is excluded from viable cells but preferentially stains the dead cell's DNA. […] Viable cells produce no appreciable increases in fluorescence. Therefore, the fluorescence signal produced by the binding interaction with dead cell DNA is proportional to cytotoxicity.
The mixture of HepG2 cell suspension and reagents were dispensed at 600cells/6 ul/well in 1536-well tissue culture treated black solid bottom plates using a Multidrop dispenser. After the assay plates were incubated at a 37 C/5% CO2 incubator for 5 hours, 23 nL of compounds dissolved in DMSO, positive and negative controls was transferred to the assay plate by a pintool work station. The plates were incubated at 37 C for 40 hours. The fluorescence intensity were measured at 0h, 8h, 16h, 24h, 32h and 40h time points using ViewLux plate reader during compound treatment.
% is set by controls: 0 for no effect and ±100 for the full control effect; potency is the fitted concentration of half-maximal effect.

SMILES	Potency	cytotoxicity increase
[O]=[Cr](=[O])([OH])[O][Cr](=[O])(=[O])[OH]	inactive	–
CC(C)(C)c1ccc(OP(=O)(Oc2ccccc2)Oc2ccccc2)cc1	–	2.84%
CCOP(=S)(OCC)SC(CCl)N1C(=O)c2ccccc2C1=O (stereo not given)	–	-4.68%
CC(=O)[O-].CC(=O)[O-].CC(=O)[O-].[Cr+3]	–	-1.03%
O=C1C2(Cl)C3(Cl)C4(Cl)C(Cl)(Cl)C5(Cl)C3(Cl)C1(Cl)C5(Cl)C24Cl (stereo not given)	24.1 µM (active) and 41.8 µM (active)	–
C=CCOC(=O)c1ccccc1N	–	0.0716%
ClSC(Cl)(Cl)Cl	–	4.46%
Nc1cc(Cl)ccc1Cl	–	-1.84%
Oc1cc(Cl)c(Cl)c(Cl)c1Cl	–	3.85%
[Cl-].[Cl-].[Sn+2]	–	-5.43%
CCC(C)Nc1c([N+](=O)[O-])cc(C(C)(C)C)cc1[N+](=O)[O-] (stereo not given)	–	2.25%
CC(C)N(C(=O)CCl)c1ccccc1	inactive	–
[Cl][Hg][c]1ccccc1	2.75 µM (active)	–
N#CSCc1ccccc1	–	-6.98%
COC(=O)/C=C(\C)OP(=O)(OC)OC	–	0.592%
CC(=O)[O-].CC(=O)[O-].O.O.O.[Pb+2]	–	-5.45%
Nc1nc(N)nc(Cl)n1	–	0.686%
CCN(CC)Cc1nccn1-c1ccc([N+](=O)[O-])cc1C(=O)c1ccccc1Cl	–	-0.699% [at 35.3 µM]
CC1CN1 (stereo not given)	–	3.66%
COc1c2c(cc3c1OCO3)CCN(C)C2	–	-7.42% [at 35.3 µM]

SMILES	Potency	cytotoxicity increase
CCCC[N+]1(C)CCCC1 (tested in a mixture with another compound)	–	-0.29%
COC(=O)C(C)N(C(=O)c1ccco1)c1c(C)cccc1C (stereo not given)	–	-4.43%
O=C(N[C@@H]1N=C(c2ccccc2F)c2cccc3c2N(CC3)C1=O)c1cc2ccccc2[nH]1	21.3 µM (active)	–
N#Cc1ccc(N(CC(N)=O)CC(F)(F)F)cc1C(F)(F)F	–	-17.3%
Nc1ccc(N=Nc2ccccc2)cc1	–	5.84%
COP(=S)(OC)Oc1ccc([N+](=O)[O-])c(C)c1	–	-12.9%
O=[N+]([O-])c1cccc2cccc([N+](=O)[O-])c12	–	-2.69%
O=[N+]([O-])C(Br)Br	–	-1.19%
O=[N+]([O-])c1cc(C(F)(F)F)c(Cl)c([N+](=O)[O-])c1Nc1ncc(C(F)(F)F)cc1Cl	43.6 µM (active)	–
O=C(Nc1ccc(F)cc1F)c1cccnc1Oc1cccc(C(F)(F)F)c1	–	6.24%
Brc1ccc(Oc2ccc(Br)cc2Br)c(Br)c1	–	-6.13%
N#Cc1c2ccccc2cc2ccccc12	–	0.91%
O=[N+]([O-])c1ccc(CCl)cc1	–	0.188%
O=P(Cl)(Cl)Cl	–	-1.27%
O=C(O)CCCCCCNC1c2ccccc2CCc2ccccc21	–	3.51% [at 35.3 µM]
Nc1nc(N)c(N)c(N)n1	55.2 µM (active)	–
CC(C)C(Br)C(=O)NC(N)=O (stereo not given)	–	3.48% [at 35.3 µM]
O=Cc1ccccc1	–	-6.24%
CC(Cl)CCl (stereo not given)	–	1.03%
CN=C=O	–	-9.06%
